Assays:
[1] = qHTS profiling of the MIPE4 collection as inhibitors of Plasmodium falciparum (3D7) proliferation (AID 743344);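 further: scaled between DMSO vehicle wells and 0.29 µM artemisinin as full inhibition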; settings: P. falciparum 3D7 in erythrocytes, SYBR Green DNA fluorescence, 72 h; at 28.5 µM unless noted
Summary of the method: (§1)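 Erythrocytes infected with P. falciparum (0.3% parasitemia, 2.5% hematocrit) incubated with compounds 72 h at 37 C, 5% CO2. Lysis with saponin/Triton buffer containing SYBR Green I, overnight at room temperature in the dark; DNA fluorescence (485/535 nm) normalised to 0.29 uM artemisinin and DMSO.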

[2] = qHTS profiling of the MIPE4 collection as inhibitors of Plasmodium falciparum (DD2) proliferation (AID 743345); settings: P. falciparum Dd2 in erythrocytes, SYBR Green DNA, 72 h; at 28.5 µM unless noted
Summary of the method: as §1

[3] = qHTS profiling of the MIPE4 collection as inhibitors of Plasmodium falciparum (DD2) proliferation (Rep 2) (AID 743346); settings: P. falciparum Dd2 in erythrocytes, SYBR Green DNA, 72 h; at 28.5 µM unless noted
Summary of the method: as §1

| SMILES | parasite growth, % of DMSO control [1] [%] | parasite growth remaining, % of DMSO control (lower = more inhibition) [2] [%] | parasite growth, % of control (lower = inhibition) [3] [%] |
| --- | --- | --- | --- |
| CC(=O)N[C@@H]1[C@H](O[C@@H]2c3ccc(c(Cl)c3)Oc3cc4cc(c3O[C@H]3O[C@H](CO)[C@@H](O)[C@H](O)[C@H]3NC(=O)CCCCCCCC(C)C)Oc3ccc(cc3Cl)C[C@H]3NC(=O)[C@H](N)c5ccc(O)c(c5)Oc5cc(O)cc(c5)[C@H](NC3=O)C(=O)N[C@H]4C(=O)N[C@H]3C(=O)N[C@@H]2C(=O)N[C@@H](C(=O)O)c2cc(O)cc(O[C@H]4O[C@H](CO)[C@@H](O)[C@H](O)[C@H]4O)c2-c2cc3ccc2O)O[C@H](CO)[C@@H](O)[C@@H]1O | 395 | 99.1 | 159 |
| FC(F)(F)c1ccc(Nc2nc3ccc(Oc4ccnc(-c5ncc(C(F)(F)F)[nH]5)c4)cc3[nH]2)cc1 | 6.13 | 48.6 | 15.3 |
| CCCCCCCCc1ccc(CCC(N)(CO)CO)cc1 | 9.21 | 14.6 | 24.2 |
| CCN(CC)CCCCNc1ncc2c(n1)N(C)C(=O)N(c1c(Cl)c(OC)cc(OC)c1Cl)C2 | 25.2 | 17.7 | 23.7 |
| COc1cc(C(C)C)c(Oc2cnc(NC(CO)CO)nc2N)cc1I | 82.2 | 86.9 | 60.9 |
| CC(C)(O)CC[C@@H](O)[C@](C)(O)[C@H]1CC[C@@]2(O)C3=CC(=O)[C@@H]4C[C@@H](O)[C@@H](O)C[C@]4(C)[C@@H]3CC[C@]12C | 385 | 110 | 122 |
| C=C1C(=CC=C2CCC[C@]3(C)[C@@H]([C@H](C)CCCC(C)(C)O)CC[C@@H]23)C[C@@H](O)C[C@@H]1O | 15.5 | 95.2 | 22.4 |
| CC(C=CC=C(C)C=CC1=C(C)CCCC1(C)C)=CC=CC=C(C)C=CC=C(C)C=CC1=C(C)CCCC1(C)C | 11.9 | 92.7 | 28.1 |
| CC(=O)O[C@]1(C(C)=O)CC[C@H]2[C@@H]3C=C(C)C4=CC(=O)CC[C@]4(C)[C@@H]3CC[C@@]21C | 23.2 | 73.4 | 18.8 |
| CC(=O)O[C@@]12CO[C@H]1C[C@H](O)[C@@]1(C)C(=O)[C@H](O)C3=C(C)[C@@H](OC(=O)C(O)[C@@H](NC(=O)OC(C)(C)C)c4ccccc4)C[C@@](O)([C@@H](OC(=O)c4ccccc4)[C@@H]21)C3(C)C (stereo not given in full) | 5.89 | 18.8 | 30.4 |
| C[C@@]12C(=O)OC(=O)[C@@]1(C)C1CCC2O1 | 12.4 | 14.9 | 13.5 |
| C=Cc1c(C)c2cc3nc(cc4[nH]c(cc5nc(cc1[nH]2)C(C)=C5CCC(=O)O)c(CCC(=O)OC)c4C)[C@@]1(C)C3=CC=C(C(=O)OC)[C@H]1C(=O)OC | 3.3 | 5.89 | 6.94 |
| C[C@H](NC(=O)[C@@H](O)c1cc(F)cc(F)c1)C(=O)N[C@@H]1C(=O)N(C)c2ccccc2-c2ccccc21 | 11 | 12.1 | 27.7 |
| NS(=O)(=O)OC[C@@H]1C[C@@H](n2ccc3c(N[C@H]4CCc5ccccc54)ncnc32)C[C@H]1O | 23.8 | 92.9 | 46.9 |
| Nc1ccc(C(=O)Nc2cccc(-c3nc(N4CCOCC4)c4oc5ncccc5c4n3)c2)cn1 | 6.14 | 6.97 | 9.55 |
| CC(=O)C1=C(O)C=C2Oc3c(C(C)=O)c(O)c(C)c(O)c3C2(C)C1=O (stereo not given) | 82.6 | 97.8 | 81 |
| c1cc(CN2CCCNCCNCCCNCC2)ccc1CN1CCCNCCNCCCNCC1 | 91.4 | 96.2 | 74 |
| CCN(C(=O)c1c(O)c2c(Cl)cccc2n(C)c1=O)c1ccccc1 | 94.2 | 108 | 78.3 |
| CCCCOc1ccc(C(=O)Nc2ccc(F)cc2F)cc1 | 108 | 95.7 | 174 |
| COc1cccc2c1C(=O)c1c(O)c3c(c(O)c1C2=O)C[C@@](O)(C(C)=O)C[C@H]3O[C@H]1C[C@H](N)[C@H](O)[C@H](C)O1 | 13.5 | 5.82 | 6.6 |

Source: PubChem BioAssay (NCATS)
